From PubChem
TRHR PAM: qHTS for Small Molecule Agonists and Allosteric Enhancers of Human TRH Receptor: Primary Screen for Enhancers. AID 493056, 2011. 360,000 tested, 0.66% active. TRHR cells, fluo-8 calcium fluorescence, EC20 TRH enhancement. enhancement, % at 2 µM. Thyrotropin-releasing hormone receptor (Homo sapiens), P34981; in the data active = enhancement above about 30%; note: 0% is about no effect
Target sequence (P34981 whole entry, looked up): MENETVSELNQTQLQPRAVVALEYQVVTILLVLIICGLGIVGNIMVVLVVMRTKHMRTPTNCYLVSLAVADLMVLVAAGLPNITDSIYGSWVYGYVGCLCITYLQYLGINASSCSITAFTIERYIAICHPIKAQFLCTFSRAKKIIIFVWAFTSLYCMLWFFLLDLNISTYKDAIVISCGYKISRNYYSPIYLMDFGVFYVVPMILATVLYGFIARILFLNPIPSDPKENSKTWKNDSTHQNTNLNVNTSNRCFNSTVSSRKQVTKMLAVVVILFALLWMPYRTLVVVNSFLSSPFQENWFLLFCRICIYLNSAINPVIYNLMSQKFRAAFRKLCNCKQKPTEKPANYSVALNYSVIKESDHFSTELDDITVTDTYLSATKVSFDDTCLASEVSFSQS
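TRHR-expressing cells loaded with fluo-8 calcium dye were read kinetically (ex 480/em 530) during compound addition, then stimulated with an EC20 of TRH (10 nM final). Enhancement of the Gq-mediated intracellular calcium response was scored.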
D1 potentiator: Potentiators of Human D1 Dopamine Receptor: qHTS. AID 504651, 2011. HEK293 TREx D1 cells, calcium flux, dopamine EC20 potentiation. 360,000 tested, 0.036% active. potentiation, % at 10 µM; in the data active = potentiation above about 30%; note: 0% is about no effect
D1 antag: Antagonist of Human D 1 Dopamine Receptor: qHTS; HEK293 TREx D1 cells, calcium flux, dopamine EC80; stronger effect = lower value; activity change, negative = inhibition, % at 10 µM; D(1A) dopamine receptor (Homo sapiens), P21728; AID 504652, 2011; 360,000 tested, 3.2% active; in the data active = activity change below about -30%; note: % is set by controls: 0 for no effect and ±100 for the full control effect
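Antagonism measured as reduced calcium response to an EC80 dopamine addition following 180 s compound pre-read; cells were inducible HEK293 Trex D1 plated overnight at 30 C, read kinetically at 1 cycle/sec.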
D1 ag: Allosteric Agonists of the Human D1 Dopamine Receptor: qHTS. activation, % at 2 µM. 360,000 tested, 1% active. AID 504660, 2011. D(1A) dopamine receptor (Homo sapiens), P21728. HEK293 T-REx D1 cells, calcium flux, agonist mode; note: 0% is about no effect
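Inducible HEK293 T-REx D1 cells, force-coupled to calcium signalling, were plated at 4000 cells/well with tetracycline and held overnight at 30 C. After no-wash calcium dye loading, compound-evoked calcium rise over 180 s flagged agonists.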
TRHR ag: qHTS for Small Molecule Agonists and Allosteric Enhancers of Human TRH Receptor: Primary Screen for Agonists | 360,000 tested, 0.18% active | activation, % at 2 µM | Thyrotropin-releasing hormone receptor (Homo sapiens), P34981 | TRHR cells, calcium flux fluo-8, FDSS agonist mode; note: 0% is about no effect
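TRHR-expressing cells, plated overnight in medium with 10% serum, were loaded with fluo-8 calcium dye at room temperature. After a 10 s baseline, library compound was pin-added and calcium release was recorded kinetically (ex 480/em 530) as agonist response.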
An asterisk follows results filed as active; nt = not tested or not shown; ! = not confirmed by another sample. An excerpt weighted towards active compounds, which were near 4.7% of everything screened. Cut-off read from the data, not from the text of the source, unless noted: active = activation above about 30%; inactive = the rest.

SMILES | TRHR PAM | D1 potentiator | D1 antag | D1 ag | TRHR ag
Cc1cccc(NC(=O)CCC(=O)N/N=C/c2ccco2)c1C | 34* | -8 | -12 | 1 | 0
CCc1ccc(NC(=O)CC2C(=O)N(c3cccc(C)c3)C(=O)N2Cc2cccs2)cc1 (centres undefined) | 0 | -3 | -38* | 3 | 1
O=C1/C(=C\c2cc(Cl)c(O)c(Cl)c2)SC(=S)N1Cc1ccccc1 | 3 | -9 | -85* | 412* | 188*
N#C/C(=C/c1ccc(CNC(=O)C(=O)Nc2cc(Cl)cc(Cl)c2)o1)C(=O)NCc1cccnc1 | 19 | -5 | -63* | 0 | -1
COC(=O)c1cc2oc3ccccc3c2n1CC(=O)Nc1ccc(OC)c(OC)c1 | 3 | -5 | 4 | 4 | 0
COc1cc(C(=O)NCc2nc3cccnc3n2Cc2ccc(C)cc2)cc(OC)c1OC | -2 | -4 | 7 | 0 | 0
CCN(C(=O)CSc1nc2ccccc2nc1Cc1ccccc1OC)c1ccccc1 | -6 | 0 | -45* | 3 | 0
CC(NC(=O)c1ccc2c(c1)CCN2S(=O)(=O)c1ccc(Cl)cc1)c1ccccc1 (centres undefined) | -2 | -1 | -18 | 9 | 4
COc1cc2cncc(Cc3ccc(Cl)cc3)c2cc1OC | 1 | 0 | -45* | 5 | 0
COc1ccc(C)cc1NC(=O)N1CCCn2nc(C)cc21 | 8 | 1 | 7 | 0 | 0
CCCCCCCC(=O)NNC(=O)Cc1ccccc1 | -4 | -1 | -54* | 2 | 0
O=C(CCCc1ccccc1)Nc1ccnn1C1CCN(Cc2ccc(CO)o2)CC1 | -9 | 7 | -34* | 1 | 1
NC(=O)c1ccccc1 | 5 | -10 | -99* | 2 | 0
COCCNC(=O)C1CCN(C(=O)c2cc3sccc3n2Cc2ccc(Cl)cc2)CC1 | -4 | -5 | -24 | 15 | 2
Cc1ccc(-n2c(=O)c3c4c(sc3n(CC(=O)C(C)(C)C)c2=O)CCCCC4)cc1C | 5 | 1 | 11 | 2 | 1
COc1ccc(OC)c(C(=O)CSc2nnc(Cc3cccs3)n2CCc2ccccc2)c1 | -7 | 3 | 3 | 51* | -1
COc1ccc(-c2noc(=O)n2Cc2ccccc2F)cc1 | 1 | -5 | -30* | 4 | -1
COc1ccc(OC)c(Nc2cc(C(=O)NCc3ccccc3)c3ccccc3n2)c1 | 7 | 2 | -80* | 0 | -1
COc1ccc(C(CCNC(C)c2ccccc2)c2ccc(F)cc2)cc1 (centres undefined) | -3 | 4 | 0 | 56* | 2
NCC12CC3CC(C1)CC(c1ccc(Cl)cc1)(C3)C2 | 12 | -9 | -11 | 38* | 2
O=C(O)[C@H]1CCCC[C@H]1C(=O)Nc1ccc(Nc2ccccc2)cc1 | 0 | -3 | -12 | 2 | 0
CCC(C)/C(C)=N/NC(=O)c1ccc(COc2ccc(Cl)c(C)c2)cc1 (centres undefined) | -3 | -2 | -9 | 8 | 0
CCC(=O)C1=C(c2ccc(F)cc2)N(C(=O)CC)n2c(nnc2C2CCCCC2)S1 | -2 | 5 | nt | 1 | 0
CC(C)(C)c1ccc(S(=O)(=O)NCc2ccc3c(c2)CCN3C(=O)c2ccccc2)cc1 | 0 | 2 | -4 | 5 | 0
CC(=O)COc1ccc2c(-c3cccc([N+](=O)[O-])c3)cc(=O)oc2c1 | -8 | -1 | 2 | 0 | 0
SMILES | TRHR PAM | D1 potentiator | D1 antag | D1 ag | TRHR ag
Cc1csc(Nc2cccc3ccccc23)n1 | 11 | -6 | -46* | 0 | 0
Cc1ccccc1Cn1ccc(NC(=O)c2cnn3c(C(F)(F)F)cc(-c4ccco4)nc23)n1 | -5 | -7 | -57* | 1 | 0
COc1cc(/C=C/C(=O)CC(=O)/C=C/c2ccc(O)c(OC)c2)ccc1O | -3 | -2 | -59* | 334* | 107*
Cc1cccc(CCN2CCN=C2Nc2ccccc2)c1 | -11 | 0 | -40* | 46* | 19
CCOc1ccc(NC(=O)COc2nsnc2N2CCCCC2)cc1 | 8 | 8 | 14 | 7 | 0
C/C=C(/C)C(=O)Nc1cccc(C2=NOC3(C2)C[C@@H](C(N)=O)N(C(=O)CC)C3)c1 (some centres undefined) | -12 | -9 | -7 | 1 | 0
O=C(CCCc1nc2ccccc2s1)NCc1ccccc1F | -3 | 6 | -42* | 2 | -1
CCC1CCCCN1CCCNC(=O)c1cn(CC)c2ccc(S(=O)(=O)N(C)C3CCCCC3)cc2c1=O (centres undefined) | 7 | -4 | -38*! | 0 | 0
Cc1ccc(C2CC(=O)Oc3cc(O)ccc32)cc1 (centres undefined) | 1 | -5 | -30* | 5 | 3
O=C(c1ccoc1)N1CCCC(N2CCN(c3ccc(F)cc3)CC2)C1 (centres undefined) | -1 | -5 | -6 | 0 | 0
COc1cccc(NC(=O)CCCCCN2C(=O)[C@@H]3Cc4ccccc4CN3C2=O)c1 | -4 | -3 | -14 | 6 | 0
Cc1cc(C)c2c(=O)n(CC(=O)Nc3cccc(Cl)c3C)sc2n1 | -13 | -7 | -3 | 37* | 4
Cn1c(=O)c2c(-c3ccccc3Cl)n(-c3cc(Cl)ccc3O)cc2n(C)c1=O | 1 | 0 | 5 | 43* | -1
COc1ccc(C(=O)Nc2cc(=O)[nH]c3ncnn23)cc1 | 2 | -5 | -22 | 3 | 0
CCOc1ccc2ccccc2c1/C=N/n1cncn1 | 3 | 4 | -47* | 13 | 0
CCC1CCCCN1C(=O)c1sc(-n2nc(C)c(Cc3ccccc3)c2C)nc1C (centres undefined) | 2 | 1 | -10 | -1 | 1
CC(=O)Nc1ccc(S(=O)(=O)NC(C)C(=O)NCC(c2ccco2)N2CCCCC2)cc1 (centres undefined) | 3 | -2 | -46* | 1 | 0
COc1cc(OC)cc(C(=O)Nc2nnc(NC(=S)Nc3ccccc3)s2)c1 | 36* | -7 | 28 | 1 | 1
CCn1ccc2cc(S(=O)(=O)N3CCCN(C(=O)NCC(=O)OC)CC3)ccc21 | 2 | -1 | 6 | 3 | 0
CN1C(=O)c2cccc3c(Cl)ccc(c23)C1=O | -2 | 1 | 3 | 3 | 0
